Assay results from PubChem BioAssay AID2530 (National Center for Advancing Translational Sciences (NCATS), 2010).
Inconclusive results are not listed. Unmarked numbers belong to inactive results. Activity calls are given as the source filed them. Calls come from the whole dose curve; as a rule, active = well fitted inhibition curve with a large enough effect; inconclusive = small, poorly fitted or top-dose-only effect; inactive = flat fitted curve, though single readings scatter.

Molecular target: Luciferin 4-monooxygenase (Photuris pensylvanica) (UniProt Q27757)
Assay: Secondary Assay for Luciferase (Kinase-Glo TM) Inhibition Counterscreen;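 for activity, negative = inhibition: 0% = DMSO only and -100% = 40 µM SIB 1757 full inhibition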
Conditions: Kinase-Glo luciferase enzyme, luminescence; series mostly up to 58.1 µM; activity, negative = inhibition: at the top concentration
Outline: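 Inhibition was fitted with the Hill equation after normalizing luminescence to DMSO (basal) and 40 uM SIB 1757 (full inhibition). Kinase-Glo luciferase ran for 8 min at room temperature in imidazole buffer pH 7.2 with KCl, MgCl2 and 10 uM ATP.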
Potency is the fitted concentration of half-maximal effect.

SMILES	activity, negative = inhibition	Potency
Cc1ccc(C(=O)/C=C/C(=O)c2ccc(C)cc2)cc1	-0.776%	
CSc1cc2c(s1)c1cnn(Cc3cccc(O)c3)c(=O)c1n2C	-1.24%	
Cc1ccc(NS(=O)(=O)c2cc3c(cc2Cl)NC(=O)CO3)cc1C	-2.48%	
O=C1c2ccccc2-c2nnc(-c3ccccc3)cc21		4.11 µM (active)
COc1cc(N2C(=O)C=CC2=O)c(OC)cc1Cl	-4.86%	
Fc1ccc(-c2nc3n(n2)Cc2ccccc2-3)cc1		7.3 µM (active)
O=C1c2ccccc2C(=O)N1c1cncc2ccccc12	0.68%	
Cc1ccc(NS(=O)(=O)c2cccc(C(=O)O)c2)cc1C	-3.53%	
CN1CCc2cccc3c2C1Cc1ccc(O)c(O)c1-3 (stereo not drawn)	1.25%	
COc1ccc(OC2=NS(=O)(=O)c3ccccc32)cc1	-2.4%	
Cc1cccc(OC2=NS(=O)(=O)c3ccccc32)c1	-3.94%	
O=C1CCc2cc(S(=O)(=O)Nc3cccc(Cl)c3)ccc2N1	-0.248%	
O=C1CCc2cc(S(=O)(=O)Nc3cccc4ccccc34)ccc2N1	-0.456%	
CC[n+]1c(C)sc2sc3ccccc3c21	0.171%	
COc1cccc(Cn2ncc3c4sc(S(C)=O)cc4n(C)c3c2=O)c1 (stereo not drawn)		inactive
COc1ccc(C(=O)N=c2nc3ccccn3s2)cc1		5.8 µM (active)
O=C(/C=C/Nc1ccccc1Br)c1ccccn1		13 µM (active)
O=C1C=CC(=O)N1c1cccc(-c2ccccc2)c1	-3.96%	
COc1ccccc1N1C(=O)c2ccccc2C1=O	0.884%	

SMILES	activity, negative = inhibition	Potency
O=C1CCc2cc(S(=O)(=O)Nc3cccc(F)c3)ccc2N1	-4.76%	
O=C1CCc2cc(S(=O)(=O)Nc3cccc(-c4ccccc4)c3)ccc2N1	-0.362%	
C[C@]12CC[C@@H]3c4cc(O)c(O)cc4CC[C@H]3[C@@H]1CC[C@@H]2O	-6.33%	
COc1cc(/C=N/N2C(C)CCCC2C)cc(OC)c1O (stereo not drawn)	0.38%	
Cc1cc(C)c2c(=O)n(CC(=O)Nc3cccc(Cl)c3C)sc2n1	-15.8%	
Cc1sc2nc(CN3CCN(c4ccc(O)cc4)CC3)[nH]c(=O)c2c1C	0.226%	
Cc1ccc(NS(=O)(=O)c2ccc(F)cc2)cc1C	-2.52%	
COc1cccc(N2C(=O)c3ccccc3C2=O)n1	-2.44%	
COc1ccc(S(=O)(=O)Nc2ccc(C)c(C)c2)cc1	-2.2%	
Cn1c2cc(S(C)=O)sc2c2cnn(Cc3cccc(O)c3)c(=O)c21 (stereo not drawn)	1.28%	
O=C(Nc1ccc2c(c1)OCCO2)c1ccccn1		18.3 µM (active)
Cc1nc(N/N=C/c2ccccn2)sc1C		5.8 µM (active)
CCCCN1C(=O)c2ccccc2C1=O	0.2%	
O=C1CCc2cc(S(=O)(=O)Nc3cccnc3)ccc2N1	-1.37%	
Cn1c2cc(S(C)=O)sc2c2cnn(Cc3cccc(N)c3)c(=O)c21 (stereo not drawn)	-0.0499%	
Cc1ccc(NS(=O)(=O)c2cccc(F)c2)cc1C	-0.467%	
Cc1ccc(NS(=O)(=O)c2ccc3c(c2)NC(=O)CO3)cc1C	3.32%	
O=C1CCc2cc(S(=O)(=O)Nc3ccc(Cl)cc3)ccc2N1	-2.19%	
N/C(=N\OC(=O)c1ccccc1)c1ccccn1		4.61 µM (active)
